Data published in PubChem BioAssay (NCATS).
Values without a mark were called inactive. Inconclusive results are not listed. Where a call stands in place of a potency, no number is given. The source made the active and inactive calls. Unless noted, the call rests on the fitted dose curve; in most records, active means well fitted curve in the direction sought with a large enough effect; inconclusive means small, poorly fitted or top-dose-only effect, or another doubt; inactive means no such curve, though single readings can be large; an effect the other way counts as inactive or inconclusive.

Columns and labels:
[1] = target: Dual specificity protein kinase CLK4 (Homo sapiens) (UniProt Q9HAZ1); assay: qHTS Assay for Inhibitors of CDC-like Kinase 4 (Kinase-Glo Assay) (AID 1770); further: nearly all actives have a fitted effect of over 65% in size; further: potency means the concentration at half of the fitted maximal effect
In short: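 Clk4 25 nM, RS peptide 100 uM, ATP 1 uM, pH 7.5 Tris, 10 mM MgCl2, 2.5 mM DTT; 4.5 h RT; ATP depletion read by Kinase-Glo luminescence.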

[2] = target: Dual specificity protein kinase CLK4 (Homo sapiens) (UniProt Q9HAZ1); assay: qHTS Assay for Inhibitors of CDC-like Kinase 4 (ADP-FP Assay) (AID 1795); further: nearly all actives have a fitted effect of over 60% in size; further: potency means the concentration at half of the fitted maximal effect
In short: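 Kinase activity was followed as ADP output, converted from fluorescence polarization with a calibration curve. Reactions ran one hour at low ATP (1 uM) with RS peptide substrate.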

[3] = target: Cytochrome P450 1A2 (Homo sapiens) (UniProt P05177); assay: p450-cyp1a2 (AID 410; calls by dose curve; further: potency means the concentration at half of the fitted maximal effect)
In short: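 Luminescent readout of luciferin formed from Luciferin-ME by human CYP1A2; data normalized against complete inhibition by 57 uM furafylline. Enzyme 20nM, substrate 100uM at Km, 100mM KPO4 buffer, 60 min reaction at room temperature.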

[4] = target: Cytochrome P450 3A4 (Homo sapiens) (UniProt P08684); assay: qHTS Assay for Inhibitors and Substrates of Cytochrome P450 3A4 (AID 884); further: potency means the concentration at half of the fitted maximal effect; nearly all actives have a fitted effect of over 50% in size
In short: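 20 nM human CYP3A4 with 25 uM Luciferin-PPXE (at KM) in 200 mM KPO4, preincubated 10 min with compound; NADPH regeneration started a 60 min RT reaction. Luciferin detected by luminescence, normalized to 57 uM ketoconazole as full inhibition.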

[5] = target: Cytochrome P450 3A4 (Homo sapiens) (UniProt P08684); assay: qHTS Assay for Activators of Cytochrome P450 3A4 (AID 885); further: nearly all actives have a fitted effect of over 65% in size
In short: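 20nM CYP3A4 + 25uM Luciferin-PPXE (=KM), 200mM KPO4; cpd 10 min RT; NADPH regen, 60 min RT; stop w/ detection buffer, 20 min; luminescence. Normalized to 57 uM ketoconazole.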

[6] = target: Cytochrome P450 2C19 (Homo sapiens) (UniProt P33261); assay: qHTS Assay for Inhibitors and Substrates of Cytochrome P450 2C19 (AID 899); further: potency means the concentration at half of the fitted maximal effect; nearly all actives have a fitted effect of over 60% in size
In short: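 Luminescent read-out of luciferin formed from Luciferin-H EGE (10uM, equal to KM). Enzyme 5nM in 50mM KPO4; compound added, 10 min at 37C, then NADPH regenerating system for 60 min at 37C. Full inhibition defined by 57uM ketoconazole.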

[7] = qHTS Assay for Identification of Small Molecule Agonists for Hypoxia Response Element Signaling Pathway (AID 914; active means well fitted activation curve with a large enough effect in the signal ratio, with a control signal flat, not every such curve was filed as active; the % refers to the signal ratio; further: potency means the concentration at half of the fitted maximal effect); details: ME-180 (cervical carcinoma) HRE-bla reporter, beta-lactamase ratio, CoCl2, 17 h; activation: hits give high values
In short: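 Cells were plated overnight, pin-dosed with compound in a titration series, co-stimulated with EC50 CoCl2 and incubated 17 hours at 37 degrees Celsius. CCF4 substrate was then loaded, and AC50 values came from the 460nm/530nm ratio.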

[8] = target: Dual specificity protein kinase CLK4 (Homo sapiens) (UniProt Q9HAZ1); assay: qHTS Assay for Inhibitors of CDC-like Kinase 4 (ADP-Glo Assay) (AID 1771); further: nearly all actives have a fitted effect of over 70% in size; further: potency means the concentration at half of the fitted maximal effect
In short: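 Luminescence from ADP-Glo reports ADP produced by 25 nM Clk4 acting on 100 uM RS repeat peptide with 1 uM ATP over 1 hr at room temperature; residual ATP is depleted before ADP is converted to ATP for detection.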

[9] = target: Cytochrome P450 2D6 (Homo sapiens) (UniProt P10635); assay: qHTS Assay for Inhibitors and Substrates of Cytochrome P450 2D6 (AID 891); further: potency means the concentration at half of the fitted maximal effect; nearly all actives have a fitted effect of over 60% in size
In short: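 Human CYP2D6 (5 nM) with 30 uM Luciferin-ME EGE (at Km) in 100 mM KPO4, compound preincubated 10 min, then NADPH regeneration system for 60 min at room temperature. Luciferin read by luminescence; normalized to 1.43 uM quinidine.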

[10] = target: Cytochrome P450 3A4 (Homo sapiens) (UniProt P08684); assay: qHTS for inhibitors of CYP3A4 against the NCATS DSHEA and TCM libraries (AID 1919971);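 further: inhibition lowers luminescence from luciferin made by CYP3A4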
In short: (§1)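 Read-out is luminescence after P450-Glo detection (30 min, RT). Before that: 15 min compound–enzyme preincubation, then 30-45 min reaction with 1x NADPH regeneration solution, substrate concentration isoform-specific.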

[11] = target: Cytochrome P450 2C9 (Homo sapiens) (UniProt P11712); assay: qHTS for inhibitors of CYP2C9 against the NCATS DSHEA and TCM libraries (AID 1919973);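 further: luminogenic pro-luciferin CYP2C9 substrate turned into luciferin with NADPH regeneration; series mostly up to about 34 µM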
In short: as §1

[12] = target: Cytochrome P450 2C19 (Homo sapiens) (UniProt P33261); assay: qHTS for inhibitors of CYP2C19 against the NCATS DSHEA and TCM libraries (AID 1919974);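 further: luminescence from luciferin released by CYP2C19 oxidation of a pro-luciferin substrate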
In short: as §1

[13] = target: Cytochrome P450 1A2 (Homo sapiens) (UniProt P05177); assay: qHTS for inhibitors of CYPIA2 against the NCATS DSHEA and TCM libraries (AID 1919976);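 further: light from luciferin formed by CYP1A2 from a pro-luciferin substrate; series mostly up to about 37 µM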
In short: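 CYP1A2 + luciferin substrate, 100 mM KPO4-type buffer; cmpd 15 min RT; 1x NADPH regen, 30-45 min RT dark; detection reagent 30 min RT; luminescence. Minus-enzyme wells as background; furafylline intraplate control.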

[14] = target: Glutathione peroxidase 1 (Homo sapiens) (UniProt P07203); assay: Primary qHTS Assay for Inhibitors of Recombinant Selenoprotein Glutathione Peroxidase 1 (GPX1) (AID 1845191); further: nearly all actives have a fitted effect of over 65% in size
In short: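 GR-coupled assay: compounds preincubated 30 min at room temperature with GPX1, then reaction started with CHP; final 10 nM GPX1, 1 mM GSH, 0.5 mM CHP, 0.5 mM NADPH, 100 nM GR, 0.01% BSA, pH 7.5 Tris buffer. NADPH fluorescence (340/450 nm) read at 0 and 15 min.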

[15] = target: Phospholipid hydroperoxide glutathione peroxidase GPX4 (Homo sapiens) (UniProt P36969); assay: Primary qHTS Assay for Inhibitors of Recombinant Selenoprotein Glutathione Peroxidase 4 (GPX4) (AID 1845192); further: series mostly up to about 50 µM; nearly all actives have a fitted effect of over 65% in size
In short: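 GR-coupled assay: recombinant GPX4 preincubated 30 min with compound at room temperature; final 200 nM GPX4, 1 mM GSH, 0.5 mM cumene hydroperoxide, 0.5 mM NADPH, 100 nM GR, 0.01% BSA, pH 7.5 Tris. NADPH fluorescence (340/450 nm) read at 0 and 15 min.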

Cytochrome P450 2C19 (Homo sapiens), sequence (P33261 whole entry, looked up): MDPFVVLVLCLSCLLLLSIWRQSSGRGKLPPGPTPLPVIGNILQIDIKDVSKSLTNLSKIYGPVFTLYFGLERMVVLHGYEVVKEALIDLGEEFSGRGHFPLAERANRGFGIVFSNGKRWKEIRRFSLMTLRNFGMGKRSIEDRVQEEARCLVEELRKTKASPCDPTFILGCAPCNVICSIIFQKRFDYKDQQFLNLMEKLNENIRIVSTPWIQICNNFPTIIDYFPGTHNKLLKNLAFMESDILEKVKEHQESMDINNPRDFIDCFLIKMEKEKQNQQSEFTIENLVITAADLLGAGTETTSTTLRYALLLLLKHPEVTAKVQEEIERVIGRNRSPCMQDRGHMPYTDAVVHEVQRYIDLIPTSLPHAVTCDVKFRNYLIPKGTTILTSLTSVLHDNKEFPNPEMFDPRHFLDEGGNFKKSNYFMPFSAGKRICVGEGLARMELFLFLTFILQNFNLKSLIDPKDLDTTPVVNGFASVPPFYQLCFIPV
Cytochrome P450 3A4 (Homo sapiens), sequence (P08684 whole entry, looked up, canonical isoform): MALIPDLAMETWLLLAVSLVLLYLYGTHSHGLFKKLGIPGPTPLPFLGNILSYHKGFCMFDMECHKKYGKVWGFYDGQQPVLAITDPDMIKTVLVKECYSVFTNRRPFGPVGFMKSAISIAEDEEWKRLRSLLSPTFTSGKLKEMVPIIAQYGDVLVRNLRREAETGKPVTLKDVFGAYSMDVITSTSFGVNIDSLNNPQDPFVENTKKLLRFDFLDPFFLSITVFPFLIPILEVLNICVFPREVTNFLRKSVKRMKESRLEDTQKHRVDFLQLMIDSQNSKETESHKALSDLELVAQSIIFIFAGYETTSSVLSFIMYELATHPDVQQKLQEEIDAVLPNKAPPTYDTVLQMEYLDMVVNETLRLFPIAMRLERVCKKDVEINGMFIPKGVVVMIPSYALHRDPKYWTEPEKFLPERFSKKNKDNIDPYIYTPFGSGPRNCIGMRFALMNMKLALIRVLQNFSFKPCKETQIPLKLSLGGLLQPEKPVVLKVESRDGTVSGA
Cytochrome P450 2C9 (Homo sapiens), sequence (P11712 whole entry, looked up): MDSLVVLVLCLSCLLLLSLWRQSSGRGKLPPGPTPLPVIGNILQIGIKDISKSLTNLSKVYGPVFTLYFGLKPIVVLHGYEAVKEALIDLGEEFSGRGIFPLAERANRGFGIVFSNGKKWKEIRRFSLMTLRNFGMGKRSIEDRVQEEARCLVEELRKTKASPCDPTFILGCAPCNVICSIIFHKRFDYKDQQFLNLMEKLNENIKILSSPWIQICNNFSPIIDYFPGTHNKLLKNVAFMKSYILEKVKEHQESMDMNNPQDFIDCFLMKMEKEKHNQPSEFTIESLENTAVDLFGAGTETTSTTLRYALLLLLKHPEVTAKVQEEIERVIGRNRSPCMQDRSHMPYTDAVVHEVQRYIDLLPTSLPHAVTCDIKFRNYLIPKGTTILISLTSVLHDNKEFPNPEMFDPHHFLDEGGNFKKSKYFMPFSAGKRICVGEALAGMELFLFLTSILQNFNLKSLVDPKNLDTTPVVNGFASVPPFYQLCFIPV
Cytochrome P450 1A2 (Homo sapiens), sequence (P05177 whole entry, looked up): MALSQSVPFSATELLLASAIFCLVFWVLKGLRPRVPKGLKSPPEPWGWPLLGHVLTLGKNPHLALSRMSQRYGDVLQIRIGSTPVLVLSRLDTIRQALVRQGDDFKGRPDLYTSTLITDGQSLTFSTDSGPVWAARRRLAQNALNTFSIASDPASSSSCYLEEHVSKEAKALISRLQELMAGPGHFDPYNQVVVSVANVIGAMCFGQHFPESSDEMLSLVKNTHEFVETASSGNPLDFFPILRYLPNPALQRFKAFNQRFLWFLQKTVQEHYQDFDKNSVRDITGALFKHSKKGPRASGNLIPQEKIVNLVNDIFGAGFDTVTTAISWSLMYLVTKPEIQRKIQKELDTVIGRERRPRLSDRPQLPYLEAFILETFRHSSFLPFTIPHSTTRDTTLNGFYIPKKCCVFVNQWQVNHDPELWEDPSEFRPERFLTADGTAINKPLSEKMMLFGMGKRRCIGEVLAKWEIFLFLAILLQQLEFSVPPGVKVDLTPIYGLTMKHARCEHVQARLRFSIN
Dual specificity protein kinase CLK4 (Homo sapiens), sequence (Q9HAZ1 whole entry, looked up): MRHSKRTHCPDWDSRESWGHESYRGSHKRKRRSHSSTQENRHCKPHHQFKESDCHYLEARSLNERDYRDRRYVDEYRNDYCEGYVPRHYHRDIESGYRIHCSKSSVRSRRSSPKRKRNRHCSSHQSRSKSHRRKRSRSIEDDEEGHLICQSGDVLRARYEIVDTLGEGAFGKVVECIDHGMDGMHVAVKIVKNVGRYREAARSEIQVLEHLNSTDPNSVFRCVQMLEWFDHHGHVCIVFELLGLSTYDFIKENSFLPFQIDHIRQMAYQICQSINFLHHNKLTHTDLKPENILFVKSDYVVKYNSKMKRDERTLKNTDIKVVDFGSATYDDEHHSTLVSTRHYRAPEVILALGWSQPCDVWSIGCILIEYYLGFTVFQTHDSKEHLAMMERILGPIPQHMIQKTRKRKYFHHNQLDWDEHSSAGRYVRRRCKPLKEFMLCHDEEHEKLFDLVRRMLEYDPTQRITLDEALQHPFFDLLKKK
Cytochrome P450 2D6 (Homo sapiens), sequence (P10635 whole entry, looked up): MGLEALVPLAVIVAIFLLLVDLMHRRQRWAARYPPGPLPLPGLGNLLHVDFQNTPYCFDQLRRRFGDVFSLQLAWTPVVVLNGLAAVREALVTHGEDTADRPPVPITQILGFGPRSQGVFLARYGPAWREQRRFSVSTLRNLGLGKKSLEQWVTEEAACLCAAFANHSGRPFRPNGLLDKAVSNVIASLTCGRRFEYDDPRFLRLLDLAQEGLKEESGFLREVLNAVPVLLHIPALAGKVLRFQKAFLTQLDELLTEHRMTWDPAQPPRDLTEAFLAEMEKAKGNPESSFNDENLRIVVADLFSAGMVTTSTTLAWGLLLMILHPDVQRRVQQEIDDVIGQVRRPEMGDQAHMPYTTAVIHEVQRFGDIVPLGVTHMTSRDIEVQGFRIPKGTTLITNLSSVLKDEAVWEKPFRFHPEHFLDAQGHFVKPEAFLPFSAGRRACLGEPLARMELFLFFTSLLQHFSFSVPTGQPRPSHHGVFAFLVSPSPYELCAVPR
Phospholipid hydroperoxide glutathione peroxidase GPX4 (Homo sapiens), sequence (P36969 whole entry, looked up): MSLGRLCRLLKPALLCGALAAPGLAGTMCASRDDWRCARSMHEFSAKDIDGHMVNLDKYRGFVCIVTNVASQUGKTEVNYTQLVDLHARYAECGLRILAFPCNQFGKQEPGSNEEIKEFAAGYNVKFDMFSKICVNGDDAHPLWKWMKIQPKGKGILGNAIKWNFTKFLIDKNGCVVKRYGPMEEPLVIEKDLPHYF
Glutathione peroxidase 1 (Homo sapiens), sequence (P07203 whole entry, looked up): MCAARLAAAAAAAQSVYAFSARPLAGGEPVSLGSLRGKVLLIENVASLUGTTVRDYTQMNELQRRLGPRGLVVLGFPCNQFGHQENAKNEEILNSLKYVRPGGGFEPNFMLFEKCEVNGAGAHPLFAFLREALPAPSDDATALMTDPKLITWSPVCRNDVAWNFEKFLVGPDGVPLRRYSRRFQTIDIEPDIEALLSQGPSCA

## COc1ccc2[nH]cc(CCNc3ncncc3-c3ccc4c(c3)OCO4)c2c1
[1]
  Potency: 8.91 µM (active)
[2]
  Potency: 10 µM (active)

## Cc1cnc(CNc2ncnc3ccc(-c4ccccc4Cl)cc23)cn1
[3]
  Potency: 6.31 µM (active)
[4]
  Potency: 2.51 µM (active)
[1]
  Potency: 15.8 µM (active)

## CS(=O)(=O)Nc1cccc(-c2nc(Nc3ccncc3)c3ccccc3n2)c1
[3]
  Potency: 0.631 µM (active)
[4]
  Potency: 3.98 µM (active)
[5]
  outcome: inactive
[6]
  Potency: 5.01 µM (active)
[1]
  Potency: 12.6 µM (active)

## O=c1c(-c2ccccc2)nc2cnc(N3CCOCC3)nc2n1CCc1ccccc1
[3]
  Potency: 12.6 µM (active)
[5]
  outcome: inactive
[7]
  Potency: 3.16 µM (active)
[1]
  Potency: inactive
[2]
  Potency: inactive

## CN1CCN(c2ncc3nc(CCc4ccccc4)c(=O)n(CCc4ccccc4)c3n2)CC1
[1]
  Potency: inactive
[2]
  Potency: inactive

## CN(C)C(=O)c1ccc(-c2nc(Nc3ccccc3)c3ccccc3n2)cc1
[3]
  Potency: 0.398 µM (active)
[5]
  outcome: inactive
[1]
  Potency: 15.8 µM (active)

## N#Cc1ccccc1-c1ccc2ncnc(NCc3cccnc3)c2c1
[1]
  Potency: 3.16 µM (active)

## CN1CCN(c2ncc3nc(-c4cccc(C#N)c4)c(=O)n(CCc4ccccc4)c3n2)CC1
[1]
  Potency: inactive
[2]
  Potency: inactive

## COc1ccc(-n2c(=O)c(-c3cccs3)nc3cnc(N4CCN(C)CC4)nc32)cc1
[3]
  Potency: 2.51 µM (active)
[5]
  outcome: inactive
[8]
  Potency: inactive
[2]
  Potency: inactive

## Cn1cc(-c2nc3cnc(N4CCNCC4)nc3n(CCc3ccccc3)c2=O)c2ccccc21
[5]
  outcome: inactive
[6]
  Potency: 2 µM (active)
[1]
  Potency: inactive

## Cn1cc(-c2nc3cnc(N4CCNCC4)nc3n(C3CC3)c2=O)c2ccccc21
[3]
  Potency: 12.6 µM (active)
[5]
  outcome: inactive
[1]
  Potency: inactive
[2]
  Potency: inactive

## CCNc1ncc2nc(CCc3ccccc3)c(=O)n(C3CC3)c2n1
[3]
  Potency: 3.16 µM (active)
[5]
  outcome: inactive
[9]
  Potency: 0.398 µM (active)
[6]
  Potency: 6.31 µM (active)
[1]
  Potency: inactive

## COc1ccc(Oc2ncc3nc(-c4ccccc4)c(=O)n(C[C@H]4CCCO4)c3n2)cc1
[8]
  Potency: inactive
[2]
  Potency: inactive

## COc1ccc2[nH]cc(CCNc3ncnc4ccc(-c5cccc(C#N)c5)cc34)c2c1
[3]
  Potency: 2.51 µM (active)
[4]
  Potency: 2.51 µM (active)
[5]
  outcome: inactive
[6]
  Potency: 7.94 µM (active)
[1]
  Potency: 12.6 µM (active)

## c1cncc(CNc2nc(-c3cccnc3)nc3ccccc23)c1
[3]
  Potency: 0.316 µM (active)
[1]
  Potency: 7.08 µM (active)
[2]
  Potency: 11.2 µM (active)

## c1cn(-c2ncnc3ccc(-c4ccoc4)cc23)cn1
[3]
  Potency: 1.26 µM (active)
[4]
  Potency: 0.631 µM (active)
[5]
  outcome: inactive
[1]
  Potency: 0.141 µM (active)
[2]
  Potency: 0.0708 µM (active)

## Cn1c(=O)c(-c2ccc(Cl)cc2)nc2cncnc21
[3]
  Potency: 0.0251 µM (active)
[1]
  Potency: inactive

## Clc1ccccc1-c1nc(-n2ccnc2)c2ccccc2n1
[3]
  Potency: 0.158 µM (active)
[4]
  Potency: 0.501 µM (active)
[5]
  outcome: inactive
[6]
  Potency: 7.94 µM (active)
[1]
  Potency: 1.26 µM (active)
[2]
  Potency: 1 µM (active)

## COc1cccc(Nc2ncc3ncc(=O)n(Cc4ccc(F)cc4)c3n2)c1
[7]
  activation: -20.2%
[1]
  Potency: 3.98 µM (active)

## CN(C)c1ncc2nc(CCc3ccccc3)c(=O)n(CCc3ccccc3)c2n1
[3]
  Potency: 6.31 µM (active)
[4]
  Potency: 6.31 µM (active)
[5]
  outcome: inactive
[7]
  activation: 21.3%
[1]
  Potency: inactive
[2]
  Potency: inactive

## Cc1nc2cnc(OCc3ccccc3)nc2n(CCc2ccccc2)c1=O
[1]
  Potency: inactive
[2]
  Potency: inactive

## COc1ccc2[nH]cc(CCNc3ncncc3-c3ccoc3)c2c1
[1]
  Potency: 14.1 µM (active)
[2]
  Potency: 3.55 µM (active)

## C=C1C[C@@]23CC[C@H]4[C@@](C)(CCC[C@@]4(C)C(=O)O[C@@H]4O[C@H](CO)[C@@H](O)[C@H](O)[C@H]4O)[C@@H]2CC[C@]1(O[C@@H]1O[C@H](CO)[C@@H](O)[C@H](O[C@@H]2O[C@H](CO)[C@@H](O)[C@H](O)[C@H]2O)[C@H]1O[C@@H]1O[C@@H](C)[C@H](O)[C@@H](O)[C@H]1O)C3
[10]
  Potency: inactive
[11]
  Potency: inactive
[12]
  Potency: inactive
[13]
  Potency: inactive

## COc1ccc2[nH]cc(CCNc3ncncc3-c3cccc(C#N)c3)c2c1
[8]
  Potency: 25.1 µM (active)

## CC1(C)C2CCC1(C)C(O)C2 (stereo not given)
[14]
  Potency: inactive
[15]
  Potency: inactive
[10]
  Potency: inactive
[11]
  Potency: inactive
[12]
  Potency: inactive
[13]
  Potency: inactive

## O=C(O)CC(O)(C(=O)O)C(O)C(=O)O (stereo not given)
[10]
  Potency: inactive
[11]
  Potency: inactive
[12]
  Potency: inactive
[13]
  Potency: inactive

## COc1ccc2[nH]cc(CCNc3ncncc3-c3ccccc3C)c2c1
[4]
  Potency: 0.316 µM (active)
[5]
  outcome: inactive
[9]
  Potency: 1.26 µM (active)
[6]
  Potency: 0.0501 µM (active)
[8]
  Potency: 28.2 µM (active)

## CN1CCN(c2ncnc3ccc(-c4cccc(C#N)c4)cc23)CC1
[5]
  outcome: inactive
[8]
  Potency: 15.8 µM (active)

## COc1ccc(-c2coc3cc(O[C@@H]4O[C@H](CO)[C@@H](O)[C@H](O)[C@H]4O)ccc3c2=O)cc1
[10]
  Potency: inactive
[11]
  Potency: inactive
[12]
  Potency: inactive
[13]
  Potency: inactive
